Screening data: PubChem, National Center for Advancing Translational Sciences (NCATS)
D1 PAM: Potentiators of Human D1 Dopamine Receptor: qHTS; D(1A) dopamine receptor (Homo sapiens), P21728; HEK293 TREx D1 cells, calcium flux, dopamine EC20 potentiation; potentiation, % at 10 µM; actives 0.036% (n = 360,000); AID 504651, 2011; in the data active means potentiation above about 30%; further: 0% is about no effect
Target sequence (P21728 whole entry, looked up): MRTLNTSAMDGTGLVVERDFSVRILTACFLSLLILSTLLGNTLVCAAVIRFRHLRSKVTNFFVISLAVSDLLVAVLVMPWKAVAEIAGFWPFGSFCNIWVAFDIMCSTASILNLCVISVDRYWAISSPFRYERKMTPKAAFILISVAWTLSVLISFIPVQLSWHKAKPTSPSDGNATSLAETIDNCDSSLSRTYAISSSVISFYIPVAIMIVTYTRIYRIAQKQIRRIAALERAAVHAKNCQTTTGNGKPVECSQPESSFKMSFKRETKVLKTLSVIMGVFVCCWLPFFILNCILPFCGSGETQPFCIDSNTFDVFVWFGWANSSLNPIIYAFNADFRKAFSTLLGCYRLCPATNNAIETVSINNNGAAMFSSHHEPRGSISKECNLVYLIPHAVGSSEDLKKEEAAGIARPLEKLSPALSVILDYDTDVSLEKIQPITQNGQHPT
D1 agonist: Allosteric Agonists of the Human D1 Dopamine Receptor: qHTS; D(1A) dopamine receptor (Homo sapiens), P21728; HEK293 T-REx D1 cells, calcium flux, agonist mode; activation, % at 2 µM; actives 1% (n = 360,000); AID 504660, 2011; further: 0% is about no effect
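Inducible HEK293 T-REx D1 cells, force-coupled to calcium signalling, were plated at 4000 cells/well with tetracycline and held overnight at 30 C. After no-wash calcium dye loading, compound-evoked calcium rise over 180 s flagged agonists.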
TRHR agonist: qHTS for Small Molecule Agonists and Allosteric Enhancers of Human TRH Receptor: Primary Screen for Agonists; Thyrotropin-releasing hormone receptor (Homo sapiens), P34981; actives 0.18% (n = 360,000); activation, % at 2 µM; AID 493084, 2011; TRHR cells, calcium flux fluo-8, FDSS agonist mode; further: 0% is about no effect
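TRHR-expressing cells loaded with fluo-8 calcium dye; 23 nL library compound pin-transferred, kinetic FDSS fluorescence (Ex 480/Em 530) recorded about 180 s for agonist-induced calcium release, before a 10 nM TRH EC20 addition for potentiator mode.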
TRHR PAM: qHTS for Small Molecule Agonists and Allosteric Enhancers of Human TRH Receptor: Primary Screen for Enhancers | TRHR cells, fluo-8 calcium fluorescence, EC20 TRH enhancement | Thyrotropin-releasing hormone receptor (Homo sapiens), P34981 | actives 0.66% (n = 360,000) | enhancement, % at 2 µM; in the data active means enhancement above about 30%; further: 0% is about no effect
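Enhancer read-out: after compound pinning and an initial kinetic agonist-mode read, an EC20 of TRH (10 nM final) was injected and fluo-8 calcium signal (Ex 480/Em 530) followed at 1 s/cycle for 100 cycles in TRHR-expressing cells.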
D1 antagonist: Antagonist of Human D 1 Dopamine Receptor: qHTS; D(1A) dopamine receptor (Homo sapiens), P21728; HEK293 TREx D1 cells, calcium flux, dopamine EC80; hits give low values; activity change, negative = inhibition, % at 10 µM; actives 3.2% (n = 360,000); AID 504652, 2011; in the data active means activity change below about -30%; further: on the % scale 0 is the no-effect control and ±100 the full control effect
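Kinetic fluorescence of a calcium dye serves as the read-out. D1-expressing Hek293 Trex cells, induced overnight at 30 C, are exposed to compound for 180 s before an EC80 dopamine addition, then read 180 s further.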
Active calls of the source: *; · = not tested or not shown. Compounds with a hit are over-represented: about 4.6% of the library has one in this group of screens. Unless noted, no stated cut-off is given here; in the data, active means activation above about 30%; inactive means the rest.

SMILES	D1 PAM	D1 agonist	TRHR agonist	TRHR PAM	D1 antagonist
COc1ccc(CN2CCN(Cc3c[nH]c4ccccc34)CC2CCO)c(F)c1 (stereo not drawn)	-11	15	1	1	-36*
CCC(C)C(NC(=O)c1ccccc1NC(=O)c1ccc(OC)cc1)C(=O)NCCCn1ccnc1 (stereo not drawn)	0	2	0	39*	5
NS(=O)(=O)c1ccc(NC(=O)/C=C/c2ccc(S(=O)(=O)NCc3ccco3)cc2)cc1	-5	5	1	-6	-43*
Cc1c(Cl)cccc1NC(=O)c1ccc2c(c1)CCN2S(=O)(=O)c1ccccc1	0	7	2	2	6
CCCn1cc(S(=O)(=O)c2cc(C)ccc2C)c(=O)c2cc(F)c(N3CCCCCC3)cc21	3	2	1	2	7
O=P(O)(CCc1ccccn1)CN1CCCCC1	-4	1	0	-9	-32*
COc1cc(/C=C2/C(=N)N3N=C(C(C)C)SC3=NC2=O)ccc1OS(=O)(=O)c1ccccc1	-2	1	1	-1	-31*
C#CCN(C)Cc1ccccc1	-2	1	-1	-7	13
COCCNC(=O)Cn1cc(/C=C(\C#N)C(=O)NC2CCCC2)c2ccccc21	33*	1	0	-17	-4
CCOC(=O)c1ccc(NC(=S)NCCc2ccccc2)cc1	-7	28	1	0	-38*
Cc1ccc(-n2ccnc(NCc3ccccc3)c2=O)cc1C	-2	1	0	9	-35*
CC(Nc1ccccc1CO)C(=O)Nc1cccc(Cl)c1Cl (stereo not drawn)	-5	1	0	23	-61*
CC1Cc2cc(/C(O)=C3/C(=O)C(=O)N(CCN4CCOCC4)C3c3ccc(C(C)C)cc3)ccc2O1 (stereo not drawn)	-8	2	1	4	1
CN(CC(O)COc1ccc2ccccc2c1)C1CCCCC1 (stereo not drawn)	-8	32*	2	-7	-3
CCN(CC)S(=O)(=O)c1ccc(N2CCN(S(=O)(=O)c3ccccc3C#N)CC2)nc1	-5	3	1	-5	-83*
CCc1nc2ccccc2n1CCCCOc1cccc(C)c1	2	11	-2	-3	-7
Cc1ccc(-c2nnc3ccccc3c2C(=O)Nc2cccc(C(F)(F)F)c2)cc1	-4	7	0	5	1
Cc1nc(C)c(-c2csc(N)n2)s1	-7	3	1	2	-31*
COc1ccc(Cl)cc1NC(=O)COC(=O)CCCN1C(=O)c2ccccc2C1=O	-1	6	0	2	-33*
O=C(Nc1ccc2snnc2c1)N1CCSCC1	-5	14	1	-1	-2
C#CCOCCOCCOCCNc1nc(N2CCN(C(=O)CCCCCCCCCCNC(=O)[C@@H](CCC(=O)O)n3cc(CCCCCN)nn3)CC2)nc(N2CCN(C(=O)CCCCCCCCCCNC(=O)[C@H](CO)n3cc(CCCSC)nn3)CC2)n1	-3	17	2	1	24
CC1CCN(S(=O)(=O)c2ccc(NC(=O)CN3CCCC3)cc2)CC1	3	36*	1	0	26
COc1ccc(CNCc2c(C(=O)O)n(Cc3ccc(F)cc3)c3cc(C)ccc23)cc1OC	-3	0	0	2	13
COc1ccc(C2=NS(=O)(=O)N(C)C(C(=O)Nc3ccc(OC)c(OC)c3)=C2)cc1	-12	2	0	1	-34*
Cc1csc2nc(-c3cccc(NC(=O)C(C)C)c3)cn12	-1	-1	-1	3	-12
SMILES	D1 PAM	D1 agonist	TRHR agonist	TRHR PAM	D1 antagonist
N#Cc1nc(Nc2cccc(-c3ccccc3)c2)nc(NC2CCCC2)n1	-5	5	1	1	-31*
CC(=O)c1ccc(NC(=O)CCc2c(C)nn(-c3ccc4nncn4n3)c2C)cc1	-4	2	0	2	-11
Fc1cccc(Cl)c1Cn1nnc(-c2ccc(N3CCOCC3)cc2)n1	-2	6	-1	4	-36*
Cc1cccc(NC(=O)Cn2c(=O)n(CCCS(=O)(=O)C3CCCCC3)c(=O)c3ccccc32)c1	1	2	-1	-1	15
CCc1ccc(NC(=O)CSc2n[nH]c(C)c2[N+](=O)[O-])cc1	-8	15	1	2	-48*
COc1ccc(OC)c(S(=O)(=O)N2CCC(c3ccncc3)CC2)c1	0	1	0	4	-4
N#Cc1ccc(COc2ccc(CCO)cc2-n2nc3ccccc3n2)cc1	-5	9	-1	16	-24
O=[S+]([O-])(c1c(F)cccc1F)N1CCN([S+](=O)([O-])c2csc3ccccc23)CC1	-4	6	1	-2	-21
COc1ccc(C2(O)CCN(CCCCOc3ccccc3)CC2)cc1	-17	36*	0	3	-18
CC(CCc1ccc(O)cc1)N(C)CCc1ccccc1 (stereo not drawn)	-8	5	0	-5	-52*
CCCCC(=O)NNC(=S)NC(=O)c1ccc([N+](=O)[O-])cc1	4	5	-1	-2	-17
Cc1cc(Cl)ccc1NC(=S)NCc1ccccc1Cl	-7	20	1	-3	-32*
O=C(CCCOc1ccccc1)NN1C(=O)NC2(CCCCC2)C1=O	-6	0	0	5	-43*
CCOC(=O)C1=C(CS(=O)(=O)c2ccc(F)c(C)c2)NC(=O)NC1c1ccccc1OC (stereo not drawn)	-1	-1	3	5	11
COc1cccc(OCc2nnc(-c3cccs3)o2)c1	2	2	0	11	-32*
CN(C)c1ccc(S(=O)(=O)N2CCCCC2)cc1NC(=O)CN1C(=O)NC2(CCCC2)C1=O	4	-1	-1	7	-42*
Cc1cccc(-n2c(-c3ccccc3)cn3c4c(=O)[nH]c(=O)n(C)c4nc23)c1	-1	0	-2	-3	1
COc1cccc(C(=O)NCCS(=O)(=O)N(C)C2CCCCC2)c1	-8	-1	0	3	-6
COc1ccc(CCN(C)C(=O)CSc2nccn2C)cc1OC	-2	4	0	-1	3
OC(CN1CCCCC1)Cn1c2ccccc2c2ccccc21 (stereo not drawn)	-6	16	2	-1	5
CCN1CC2=C(OC(N)=C(C#N)C2c2ccccc2)/C(=C\c2ccccc2)C1 (stereo not drawn)	-5	2	0	-2	-73*
O=C(Nc1cccc(F)c1)C1CCN(c2nnnn2-c2ccccc2)CC1	-4	3	0	-9	-30*
